High-throughput results from PubChem.
Most compounds without a hit are left out; they make up all but 10% or so of the library.
ALDH1A1 block: blocks purified human ALDH1A1 activity. 7.3% of 220,000 active. Potency, µM (titrated, usually from 75.3 µM), hits mostly inhibitors. AID 1030. Purified ALDH1A1, NADH fluorescence, propionaldehyde substrate; active = well fitted inhibition curve with a large enough effect, not every such curve was filed as active; inconclusive = small, poorly fitted or top-dose-only effect, or another doubt; inactive = no such curve, though single readings can be large or run the other way
Target sequence (P00352 whole entry, looked up): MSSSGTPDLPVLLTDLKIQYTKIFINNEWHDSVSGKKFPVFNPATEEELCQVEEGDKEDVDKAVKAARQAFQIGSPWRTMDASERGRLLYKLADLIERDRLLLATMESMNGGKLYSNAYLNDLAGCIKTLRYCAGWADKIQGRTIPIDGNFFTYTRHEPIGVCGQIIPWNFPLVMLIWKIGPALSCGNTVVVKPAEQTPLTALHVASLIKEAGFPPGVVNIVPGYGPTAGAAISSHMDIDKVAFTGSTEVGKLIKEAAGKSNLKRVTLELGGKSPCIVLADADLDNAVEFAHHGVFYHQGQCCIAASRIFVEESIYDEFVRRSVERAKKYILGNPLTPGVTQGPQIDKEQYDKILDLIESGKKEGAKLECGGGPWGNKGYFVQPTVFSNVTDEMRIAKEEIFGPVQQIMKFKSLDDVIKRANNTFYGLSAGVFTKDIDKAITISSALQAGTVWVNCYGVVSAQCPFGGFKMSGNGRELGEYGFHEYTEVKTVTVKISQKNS
HPGD block: inhibitors of human 15-hydroxyprostaglandin dehydrogenase (HPGD); P15428; purified HPGD, NADH fluorescence kinetic, PGE2 substrate; Potency, µM, usual class: inhibitors; 4.3% of 150,000 active; active = well fitted inhibition curve with a large enough effect, not every such curve was filed as active; inconclusive = small, poorly fitted or top-dose-only effect, or another doubt; inactive = no such curve, though single readings can be large or run the other way
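NADH formation kinetics: reaction with 30 uM PGE2 and 1 mM NAD+ (final), 20 nM enzyme, Tris-HCl pH 8 with Tween 20, after 15 min compound preincubation at room temperature. Fluorescence change, last versus first of five reads.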
GLA inh pH 4.5: inhibitors of human alpha-galactosidase A at pH 4.5 | P06280 | purified enzyme, 4-MU-alpha-Gal fluorescence, pH 4.5 | activity change, negative = inhibition, % at 105 µM | 230,000 tested, under 10 active
12-hLO inh: 12-hLO (ALOX12) enzyme inhibition. purified 12-hLO, xylenol orange hydroperoxide absorbance. Potency, µM (top dose mostly 57.1 µM), most hits filed as inhibitors. 0.12% of 150,000 active; note: nearly all actives have a fitted effect of over 55% in size
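Xylenol orange chromogenic assay: hydroperoxide from 12hLO oxidises Fe(II), giving red-shifted Fe(III)-XO absorbance. Conditions: 150 nM enzyme, 40 uM arachidonic acid, 25 mM Hepes pH 7.0, 0.01% Triton X-100, 30 min, room temperature.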
GLA spleen mod: alpha-galactosidase A (human) modulation. human spleen homogenate, 4MU-alpha-Gal fluorescence, 40 min. 0.008% of 240,000 active. Potency, µM (titrated, usually from 80 µM), hits mostly inhibitors
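Human spleen homogenate (1 ug) as enzyme source, 4-methylumbelliferyl-alpha-D-galactopyranoside 1 mM final, citrate/phosphate pH 5.0 with 0.01% Tween-20. Compounds 40 min at 37C, NaOH/glycine stop; fluorescence Ex 365/Em 440, Hill-fit AC50.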
PNC assembly inh: perinucleolar compartment assembly inhibition | PC3M PTB-GFP, PNC prevalence imaging, 16 h; stronger effect = lower value | activity change (PNC), negative = inhibition, % at 10 µM | 3.1% of 140,000 active;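 active = readout at or below -70, meaning at least 70% loss of cells showing the perinucleolar compartment, a nuclear body marking cancer cells; inconclusive = readout between -30 and a set limit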
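PC3M cells stably expressing PTB-GFP, 750–1000 cells/well, treated 16 h at 37 °C with compound (23 nl of library stock), in duplicate. After paraformaldehyde fixation and Hoechst stain, imaged at 20x; PNC prevalence scored by image analysis.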
A number is an active result; . = inactive; ? = inconclusive; / = no result given; [ ] = dose if it differs, or a comment. Unless noted, calls come from the whole dose curve; as a rule, active = well fitted curve in the direction sought with a large enough effect; inconclusive = small, poorly fitted or top-dose-only effect, or another doubt; inactive = no such curve, though single readings can be large; an effect the other way counts as inactive or inconclusive.

SMILES | ALDH1A1 block | HPGD block | GLA inh pH 4.5 | 12-hLO inh | GLA spleen mod | PNC assembly inh
O=C(N/N=C/c1ccc2c(c1)OCO2)C(=O)Nc1ccc2ccccc2c1 | . | / | . | / | . | /
CC(CCCC(C)(C)O)CC1C2=C(CCCC2=O)OC2=C1C(=O)CCC2 (stereo not drawn) | . | / | . | / | . | /
CC(C)OC(=O)[C@@H]1CC[C@H](C)[C@@H](CCC[C@@H]2C[C@@H](O)C[C@H](CC#N)O2)O1 | . | . | . | / | . | /
On1onc2c3cc(-c4ccccc4)nc3ccc21 | 18µM | . | . | ? | . | .
Cc1nc2sc3c(c2c2nnc(SCC(=O)NCc4ccco4)n12)CCCC3 | 14µM | 28µM | . | . | . | .
CCN(CC)S(=O)(=O)c1ccc(NC2c3ccccc3C(=O)N2CCN2CCOCC2)cc1 (stereo not drawn) | 0.2µM | . | . | . | . | .
CCOC(=O)CN1C(=O)N[C@@H](CCc2ccccc2)[C@H](C(=O)OC)[C@H]1C | .[13.5 µM] | . | . | .[11.4 µM] | .[17.5 µM] | /
CCN(Cc1ccncc1)Cc1cn[nH]c1-c1ccc(OC)cc1F | 14.1µM | / | . | / | . | /
CC1CCN(c2cc(N(C)CCO)c([N+](=O)[O-])c3nonc23)CC1 | ? | / | . | / | . | /
COc1cc2[nH]c(=O)n3nc(-c4ccccc4)nc3c2cc1OC | ? | ? | . | . | . | -100
COc1ccc(OCC(=O)Nc2ccc(C)c(S(=O)(=O)N(C)C)c2)cc1 | 28.2µM | / | . | / | . | /
COC(=O)N1CCC2(CC1)CN(c1ccncc1)C2 | . | . | / | . | . | /
COc1ccccc1/C=C/C=C1\Oc2c(ccc(O)c2CN2CCN(CCO)CC2)C1=O | ? | 16µM | ? | . | . | .
C=C(C)C(O)/C=C/CCCCCCC (stereo not drawn) | .[13.5 µM] | / | / | / | .[17.5 µM] | /
O=C1c2ccccc2C(=O)c2c1cccc2-n1nnc2ccccc21 | / | / | . | / | . | /
Cc1ccc(C(=O)N2CCN(c3ccccn3)CC2)cc1[N+](=O)[O-] | ? | / | . | / | . | /
O=C(C[n+]1ccc(C(=O)N/N=C/c2ccc(Br)cc2)cc1)c1ccccc1 | . | . | . | . | . | .
Cc1cc(C)c2c(N)c3cccc(C)c3nc2n1 | ? | ? | . | . | . | -92
COc1ccc(CNCC(O)(c2ccc(F)cc2)c2ccc(F)cc2)cc1 | . | / | . | / | . | /
COc1ccc(CNC(=O)Cn2cc([N+](=O)[O-])nc2C)cc1 | . | . | . | . | . | -85.9
Cc1cc2oc(=O)cc(CSc3nc(N)cc(N)n3)c2cc1C(C)C | 17.8µM | . | . | . | . | ?
Cc1ccc(/C=C/C(=O)N2CCN(Cc3ccccc3)CC2)o1 | 8.91µM | . | . | . | . | .
OC[C@@H](O)[C@@H](O)CCc1ccccc1 | . | . | . | / | . | /
Cc1ccc(NC(=S)NNc2ncc(C(F)(F)F)cc2Cl)c(C)c1 | ? | . | . | . | . | .
CCN(CC)S(=O)(=O)c1ccc(N2CCOCC2)c(NS(=O)(=O)c2ccc(C)c(C)c2)c1 | 0.89µM | . | . | . | . | .
SMILES | ALDH1A1 block | HPGD block | GLA inh pH 4.5 | 12-hLO inh | GLA spleen mod | PNC assembly inh
O=[N+]([O-])c1cc(-c2n[nH]c(-c3ccccc3)n2)cc([N+](=O)[O-])c1 | . | . | . | . | . | ?
O=C(O)CCSCC(=O)c1ccc2c(c1)OCCO2 | 15µM | . | . | . | . | .
O=C(O)CCN1C(=O)/C(=C/c2ccc(-c3nc4ccccc4s3)o2)SC1=S | 3.5µM | 13µM | . | . | . | .
Cc1cc(NC(=O)C(C)(C)C)no1 | . | . | . | . | . | -84
CCCCOC(=O)CNc1n[nH]c(=S)[nH]c1=O | ? | 25µM | . | . | . | ?
CCOC(=O)N1CCN(CCC(=O)c2ccc(Cl)cc2)CC1 | 0.0891µM | 25.1µM | . | . | . | .
Cc1ccc(-c2c[n+](Cc3ccc(Cl)c(Cl)c3)c3n2CCC3)cc1 | . | . | . | . | . | .
O=C(NCC1CCCO1)c1ccc2c(=O)n(CC3CCCO3)c(=S)[nH]c2c1 (stereo not drawn) | 11.2µM | . | . | . | . | ?
COc1ccc(CCNC(=S)NC(=O)c2cc(OC)c(OC)c(OC)c2)cc1OC | / | / | . | / | . | /
Cc1nn(Cc2ccccc2)c(C)c1N | . | . | . | . | . | -90
CN(C)c1ccc(-c2cncnc2Nc2ccccc2)cc1 | 25µM | / | / | / | . | /
Cc1ccc(CSc2nc3c(c(=O)[nH]2)CCC3)cc1 | . | 10µM | . | . | . | .
CCOC(=O)c1ccccc1NS(=O)(=O)c1ccc(S(=O)(=O)N2CCCC2)cc1 | 22.4µM | . | . | . | . | ?
CCOC(=O)NN1C(=O)c2ccccc2NC1c1ccccc1 (stereo not drawn) | ? | ? | . | . | . | .
COc1cc(/C=C(/C(=O)c2cccs2)c2nc3ccccc3[nH]2)cc(OC)c1O | ? | ? | . | . | . | .
COc1ccc(-n2c(Cc3cccn3C)nnc2SCC(=O)Nc2ccc3c(c2)OCCO3)cc1 | 1µM | . | . | . | . | .
CC(C)c1ccccc1NC(=O)c1ccco1 | . | . | . | . | . | -96
CCC[C@@H]1C[C@@]1(CCC)C(NC(=O)c1ccco1)c1ccc(Cl)cc1 (stereo partly drawn) | . | . | . | . | . | /
Cn1c(/C(C#N)=N/O)nc2ccccc21 | ? | . | . | . | . | .
Cc1cccc(-n2ccnc2SCC(=O)Nc2nccs2)c1C | . | . | . | . | . | .
Cc1nc2ccccc2c(=O)n1CCCN1CCOCC1 | / | / | . | / | . | /
COc1cccc(CNn2cnnc2)c1O | 13µM | / | . | / | . | /
CCN(CC)c1ccc(NC(=O)CSc2ccsc2[N+](=O)[O-])c(C)c1 | 15µM | 12.6µM | . | . | . | .
CCOC(=O)c1c(NS(=O)(=O)c2cccc(OC)c2)sc2c1CCC2 | 10µM | 35µM | . | . | . | ?
Cc1cc(NC(=O)CCN2C(=O)C3C4CCC(C4)C3C2=O)cc(C)c1Br (stereo not drawn) | ? | . | . | . | . | .
